# Screening results: PubChem BioAssay, National Center for Advancing Translational Sciences (NCATS)
# Compounds with a hit are over-represented: about 2.5% of the library has one in this group of screens.
# Pol eta inh-1: qHTS for Inhibitors of Polymerase Eta | recombinant Pol eta, fluorescent DNA replication assay | AID 588591, 2011 | DNA polymerase eta (Homo sapiens), Q9Y253 | Potency, µM (doses to about 114 µM), for the others: at the top dose activity change, negative = inhibition, most hits filed as inhibitors | actives 1.2% (n = 390,000); note: % is set by controls: 0 for no effect and ±100 for the full control effect
#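 Fluorescent replication assay: 50 nM final substrate added after a 15 min room-temperature compound preincubation with 10 nM enzyme. Signal taken at 0 min and again at 10 min.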
# POLI inh: qHTS for Inhibitors of Polymerase Iota; DNA polymerase iota (Homo sapiens), Q9UNA4; Pol iota fluorescent replication assay, 10 min; Potency, µM (titrated, usually from 115 µM), without a hit: at the highest dose activity, negative = inhibition, most hits filed as inhibitors; actives 1% (n = 390,000); AID 588590, 2011
#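 Pol iota at 10 nM preincubated 15 min with compounds at room temperature; reaction started with fluorescent substrate, 50 nM final. Fluorescence read kinetically at 0 and 10 min; buffer-only wells as negative control.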
# POLB inh: qHTS Assay for Inhibitors of DNA Polymerase Beta | P06746 | Pol beta primer extension/strand displacement, fluorescence kinetic | Potency, µM (doses to about 114 µM), for the others: top-dose activity change, negative = inhibition, most hits filed as inhibitors | actives 1.3% (n = 340,000) | AID 485314, 2010; note: % is set by controls: 0 for no effect and ±100 for the full control effect
#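 Pol beta (10 nM) and compounds were preincubated 15 min at room temperature, then 50 nM substrate (final) started primer extension/strand displacement. Reads were taken at 0 and 10 min; concentration-response data were fitted to a four-parameter Hill equation.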
# Pol kappa inh-1: qHTS for Inhibitors of Polymerase Kappa; Potency, µM (doses to about 107 µM), inactives show top-dose activity, negative = inhibition, hits mostly inhibitors; DNA polymerase kappa (Homo sapiens), Q9UBT6; actives 0.53% (n = 400,000); AID 588579, 2011; purified Pol kappa, fluorescent DNA synthesis assay, 10 min; note: % is set by controls: 0 for no effect and ±100 for the full control effect
#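 Inhibition of 10 nM Pol kappa is measured by a fluorescent read-out at 0 and 10 min following addition of 50 nM substrate (final), with a 15-min room-temperature compound preincubation.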
# L3MBTL1 inh: qHTS Assay for the Inhibitors of L3MBTL1; Lethal(3)malignant brain tumor-like protein 1 (Homo sapiens), Q9Y468; AlphaScreen L3MBTL1–H3K9me1 peptide binding; Potency, µM (top dose mostly 57.1 µM), without a hit: at the highest dose activity, negative = inhibition, actives largely listed as inhibitors; actives 0.66% (n = 230,000); AID 485360, 2010; note: % is set by controls: 0 for no effect and ±100 for the full control effect; nearly all actives have a fitted effect of over 60% in size
# Target sequence (Q9Y468 whole entry, looked up): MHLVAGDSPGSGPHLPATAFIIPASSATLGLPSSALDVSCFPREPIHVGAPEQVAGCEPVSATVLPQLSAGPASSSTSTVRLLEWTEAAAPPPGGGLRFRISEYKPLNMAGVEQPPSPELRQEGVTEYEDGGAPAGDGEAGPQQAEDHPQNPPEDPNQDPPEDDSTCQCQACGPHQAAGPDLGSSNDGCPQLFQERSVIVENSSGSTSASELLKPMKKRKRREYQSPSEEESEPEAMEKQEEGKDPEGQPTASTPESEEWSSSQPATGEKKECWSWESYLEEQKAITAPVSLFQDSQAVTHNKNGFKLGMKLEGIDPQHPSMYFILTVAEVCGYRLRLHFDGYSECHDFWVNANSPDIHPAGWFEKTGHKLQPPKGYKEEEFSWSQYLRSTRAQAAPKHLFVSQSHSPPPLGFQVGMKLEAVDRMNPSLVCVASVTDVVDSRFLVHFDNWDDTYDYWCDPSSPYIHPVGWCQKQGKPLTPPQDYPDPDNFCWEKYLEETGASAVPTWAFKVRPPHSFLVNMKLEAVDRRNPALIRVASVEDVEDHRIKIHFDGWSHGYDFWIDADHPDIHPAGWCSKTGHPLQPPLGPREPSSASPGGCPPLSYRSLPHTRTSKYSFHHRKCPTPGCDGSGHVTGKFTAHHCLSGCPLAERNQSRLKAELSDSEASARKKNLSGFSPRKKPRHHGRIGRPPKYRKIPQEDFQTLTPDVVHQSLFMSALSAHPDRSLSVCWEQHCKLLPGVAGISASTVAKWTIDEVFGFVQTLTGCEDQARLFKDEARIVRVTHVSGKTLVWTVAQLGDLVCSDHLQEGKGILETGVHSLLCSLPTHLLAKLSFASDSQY
#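 First, the protein-peptide complex forms for 30 min at room temperature (L3MBTL1 50 nM, biotinylated H3K9me1 peptide 75 nM). Next, compounds are pin-transferred and incubated 30 min. Finally, AlphaScreen beads are added and read after 30 min.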
# APEX1 inh: qHTS Assay for Inhibitors of the Human Apurinic/apyrimidinic Endonuclease 1 (APE1). Potency, µM (series often up to 65.8 µM), for inactives: at the top dose activity change, negative = inhibition, hits mostly inhibitors. actives 0.35% (n = 350,000). recombinant APE1, TAMRA/BHQ-2 abasic DNA cleavage fluorescence;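 note: plate controls were vehicle for no effect and reference inhibitor for full effect; nearly all actives have a fitted effect of over 55% in size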
#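 Activity was derived from the fluorescence gain between first and third kinetic reads (60 s intervals, ex 525/em 598 nm) after 50 nM THF-abasic TAMRA/BHQ-2 duplex was added to 0.75 nM APE1 preincubated 15 min with compound.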
# TbPGK inh: qHTS for inhibitors of Phosphogylcerate Kinase: Hit Validation Screen. shares compounds with Pol kappa inh-1. TbPGK coupled GAPDH assay, Kinase-Glo luminescence. Potency, µM (highest dose often 57.5 µM), inactives show at the top dose activity change, negative = inhibition, usual class: inhibitors. actives 79% (n = 500); note: % is set by controls: 0 for no effect and ±100 for the full control effect; nearly all actives have a fitted effect of over 65% in size
# POLI cherry-pick: qHTS for Inhibitors of Polymerase Iota: Confirmatory Assay for Cherry-picked Compounds. shares compounds with Pol kappa inh-1. Pol iota primer extension, TAMRA/BHQ fluorescence. Potency, µM, most hits filed as inhibitors. actives 77% (n = 1,500). AID 720496, 2013
# Pol kappa inh-2: qHTS for Inhibitors of Polymerase Kappa: Confirmatory Assay for Cherry-picked Compounds. shares compounds with Pol eta inh-1. purified Pol-kappa, fluorescent strand-displacement substrate. Potency, µM, hits mostly inhibitors. actives 76% (n = 920)
# Pol eta inh-2: qHTS for Inhibitors of Polymerase Eta: Confirmatory Assay for Cherry-picked Compounds | Potency, µM, actives largely listed as inhibitors | actives 64% (n = 2,600) | Pol eta primer extension, TAMRA/BHQ fluorescence, 10 min | shares compounds with Pol eta inh-1
# * = called active by the depositor; ? = inconclusive; · = no result given; [ ] = remark or other dose. Calls come from the whole dose curve; as a rule, active = well fitted curve in the direction sought with a large enough effect; inconclusive = small, poorly fitted or top-dose-only effect, or another doubt; inactive = no such curve, though single readings can be large; an effect the other way counts as inactive or inconclusive. Potency is the fitted concentration of half-maximal effect.
SMILES,Pol eta inh-1,POLI inh,POLB inh,Pol kappa inh-1,L3MBTL1 inh,APEX1 inh,POLI cherry-pick,Pol kappa inh-2,Pol eta inh-2,others
Nc1c(/C=C2/C=CC(=O)C(O)=C2)c(=O)nc2sc(CC(=O)N3CCOCC3)nn12,3.55µM*,8.91µM*,·,?,·,·,16.8*,·,6.01*,TbPGK inh=9.19µM*
CC(=O)Nc1sc2c(c1-c1nc3ccccc3s1)CCNC2,·,·,·,·,·,·,21.2*,8.44*,·,
CC[C@@H](C)CN1C(=O)N[C@@H](CCc2ccccc2)C(C(C)=O)=C1C,-9.8%,20.9%,-0.2%,-20.8%,·,-1.8%[12.4 µM],·,·,·,
Cn1c(=O)c2[nH]c(SCCN3CCCCC3)nc2n(C)c1=S,2.1%,?,·,-19.5%,·,·,·,·,·,
CCN1/C(=C/C=C/c2oc3ccc(-c4ccccc4)cc3[n+]2CC)Oc2ccc(-c3ccccc3)cc21,?,?,79.4µM*,?,-89.4%,5.5%,29.9*,37.7*,21.3*,
COc1cc(/C=N/NC(=O)c2ccccc2O)ccc1OCC(=O)Nc1ccccc1,50.1µM*,28.2µM*,6.31µM*,50.1µM*,5.5%,7.6%,42.3*,16.8*,?,
CN(C)CCNc1ccc2ncn3c4ccc(O)cc4c(=O)c1c23,?,79.4µM*,·,22.4µM*,·,·,11.9*,9.47*,·,
CCc1cc(C(=O)N=Nc2c(O)[nH]c3ccc([N+](=O)[O-])cc23)c2ccccc2n1,50.1µM*,?,31.6µM*,?,?,-10.6%,?,·,75.7*,
O=C(O)CN1C(=O)/C(=C\c2cc([N+](=O)[O-])ccc2OCc2ccccc2Cl)SC1=S,22.4µM*,28.2µM*,39.8µM*,?,·,?,?,·,?,
CCOc1ccc(-c2cccc(NC(=O)COc3ccc(Cl)cc3)c2)nn1,-15.1%,?,-1.5%,-6.6%,·,19.2%,·,·,·,
Oc1cc2c(cc1O)[C@H]1c3ccc(O)c(O)c3OC[C@@]1(O)C2,14.1µM*,7.94µM*,·,22.4µM*,35.5µM*,?,37.7*,23.8*,26.9*,
CC(C)COC(=O)N1C[C@H](O)C[C@H]1C(=O)Nc1ccc(Cl)cc1,-10.7%,133.7%,?,-12.0%,·,28.7%,·,·,·,
O=C(Cc1cccs1)Nc1nnc(-c2ccccc2)s1,-15.2%,33.7%,15.8%,9.0%,5.8%,3.0%,·,·,·,
COc1ccc(F)c(CN2CCC(n3nccc3NC(=O)C3CCOC3)CC2)c1 (stereo not drawn),-19.1%,83.0%,-0.8%,-7.4%,·,29.5%,·,·,·,
CN1C(=O)/C(=C/c2ccc(C(=O)Nc3ccc(O)cc3C(=O)O)cc2)SC1=S,22.4µM*,?,?,-8.9%,·,23.8µM*,75.2*,·,42.6*,
O=c1[nH]cnc2n[nH]nc12,·,8.2%,·,-12.2%,·,·,·,·,·,
O=C(N/N=C/c1cccs1)c1ccc(-n2cccc2)cc1,0.5%,14.2%,?,-1.8%,2.0%,0.2%,·,·,·,
Nc1c(/C=C2/C=CC(=O)C(O)=C2)c(=O)nc2sc(CC(=O)N3CCCC3)nn12,3.98µM*,3.16µM*,7.94µM*,?,·,10.6µM*,23.8*,·,5.36*,
C/C(N)=C(/C#N)C(=O)CSc1nnc(NC(C)C)s1,28.2µM*,?,-28.3%,?,?,?,67*,·,67.5*,
CCOC(C)=O,·,·,·,-7.4%[60.1 µM],·,4.5%,·,·,·,
CN(C)c1ncc2nc(-c3ccc(Cl)cc3)c(=O)n(C)c2n1,·,·,·,-0.9%[60.1 µM],·,2.3%,·,·,·,
CCCCCCC(=O)Nc1cc2c(C)cc(=O)oc2cc1C,10.1%,4.3%,11.7%,-14.2%,-5.3%,15.4%,·,·,·,
N#CCC(=O)Nc1ccc(C(=O)OCC(=O)N2CCN(C(=O)c3ccco3)CC2)cc1,?,44.7µM*,·,44.7µM*,?,?,?,·,?,
Cc1ccc(C)c(NC(=O)CSc2ncc(S(=O)(=O)c3ccc(C)c(Cl)c3)c(=O)[nH]2)c1,-7.3%,-4.5%,-12.4%,-1.5%[60.1 µM],·,·,·,·,·,
Cc1ccccc1NC(=O)CN1C(=O)S/C(=C\c2ccc(-c3cc(C(=O)O)ccc3C)o2)C1=O,?,8.91µM*,31.6µM*,?,?,?,26.7*,8.44*,26.9*,
O=C(Nc1nccs1)c1cc(-c2ccco2)nc2ccccc12,3.98µM*,22.4µM*,7.08µM*,?,14.1µM*,?,?,·,?,
O=C1C=C(O)c2c(O)cc(O)c(O)c2C1=O,1.58µM*,3.55µM*,·,2µM*,·,·,3.77*,·,21.3*,TbPGK inh=8.19µM*
CC(C)c1nc(SCC(=O)Nc2nccs2)c2ccccc2n1,31.6µM*,?,25.1µM*,-23.8%,·,-0.8%,53.2*,·,75.7*,
N#C/C(=C\c1ccc(O)c(O)c1)C(=O)Nc1cccc2ncccc12,2.82µM*,3.16µM*,0.794µM*,3.98µM*,·,2.99µM*,6.7*,·,3.79*,
